In the supplement of paper PMC6411743:
± gives the standard deviation of the averaged measurements. Of roughly 6,500 targets only a part is listed; those with the largest changes were picked by preference.

Compound: Nc1ncnc2c1ncn2[C@@H]1O[C@H](COP(=O)(O)OP(=O)(O)OP(=O)(O)O)[C@@H](O)[C@H]1O [adenosine triphosphate]
Assay: NP40-soluble protein abundance relative to vehicle (solubility fold change) (ratio); higher = more soluble protein in presence of ATP
Method in brief: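 Each value is a fold change relative to the detergent-processed vehicle, calculated per replicate from vsn-normalised intensities. Jurkat crude lysate received eight concentrations (0.1 to 10 mM) for 10 min at room temperature and 3 min at 37 °C, then was solubilised in 0.8% NP40 with benzonase (60 min, 4 °C). The ultracentrifuged supernatant was TMT-labelled and run by LC-MS/MS in three independent experiments.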

UniProt Q9Y483, sequence (Q9Y483 whole entry, one chain of several): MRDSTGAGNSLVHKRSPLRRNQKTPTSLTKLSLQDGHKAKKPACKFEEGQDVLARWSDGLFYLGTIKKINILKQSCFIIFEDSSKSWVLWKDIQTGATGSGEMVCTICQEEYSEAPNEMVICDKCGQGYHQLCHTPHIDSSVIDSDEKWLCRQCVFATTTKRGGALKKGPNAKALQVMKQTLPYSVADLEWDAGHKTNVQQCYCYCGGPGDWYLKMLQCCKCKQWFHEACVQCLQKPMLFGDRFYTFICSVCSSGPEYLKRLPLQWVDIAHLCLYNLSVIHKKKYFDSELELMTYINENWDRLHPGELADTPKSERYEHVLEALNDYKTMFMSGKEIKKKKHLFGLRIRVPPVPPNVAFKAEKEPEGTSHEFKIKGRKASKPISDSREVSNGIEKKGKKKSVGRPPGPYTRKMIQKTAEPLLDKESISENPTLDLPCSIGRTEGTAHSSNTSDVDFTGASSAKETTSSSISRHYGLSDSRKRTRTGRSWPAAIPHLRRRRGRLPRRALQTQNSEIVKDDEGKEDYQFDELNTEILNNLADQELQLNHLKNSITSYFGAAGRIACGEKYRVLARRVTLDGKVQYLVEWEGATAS
UniProt B0I1T2, sequence (B0I1T2 whole entry): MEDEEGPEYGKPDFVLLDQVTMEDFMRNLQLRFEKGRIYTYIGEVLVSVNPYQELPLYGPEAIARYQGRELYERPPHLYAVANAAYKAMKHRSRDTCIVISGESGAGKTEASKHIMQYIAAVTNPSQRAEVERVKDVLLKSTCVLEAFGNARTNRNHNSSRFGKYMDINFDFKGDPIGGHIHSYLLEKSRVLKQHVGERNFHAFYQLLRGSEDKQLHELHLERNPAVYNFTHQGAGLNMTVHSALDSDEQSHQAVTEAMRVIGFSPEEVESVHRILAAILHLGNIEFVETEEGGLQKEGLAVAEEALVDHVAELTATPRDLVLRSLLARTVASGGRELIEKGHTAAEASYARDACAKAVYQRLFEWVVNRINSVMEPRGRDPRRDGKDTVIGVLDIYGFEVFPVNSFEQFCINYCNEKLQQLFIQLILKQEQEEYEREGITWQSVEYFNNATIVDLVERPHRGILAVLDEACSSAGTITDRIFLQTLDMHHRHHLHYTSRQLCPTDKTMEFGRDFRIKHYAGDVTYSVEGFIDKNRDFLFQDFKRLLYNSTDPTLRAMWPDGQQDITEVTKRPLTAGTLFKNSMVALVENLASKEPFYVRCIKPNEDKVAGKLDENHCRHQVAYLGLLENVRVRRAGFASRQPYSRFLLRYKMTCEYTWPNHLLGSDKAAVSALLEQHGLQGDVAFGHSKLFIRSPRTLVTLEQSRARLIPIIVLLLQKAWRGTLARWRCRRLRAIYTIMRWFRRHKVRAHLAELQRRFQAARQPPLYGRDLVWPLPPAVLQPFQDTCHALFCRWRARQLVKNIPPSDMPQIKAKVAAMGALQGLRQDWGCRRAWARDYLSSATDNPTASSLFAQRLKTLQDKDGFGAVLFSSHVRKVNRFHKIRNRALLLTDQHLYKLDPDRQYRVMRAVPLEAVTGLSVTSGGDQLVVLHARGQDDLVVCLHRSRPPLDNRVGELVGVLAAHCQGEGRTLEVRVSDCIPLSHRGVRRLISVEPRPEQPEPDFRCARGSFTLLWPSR
UniProt Q9GZN1, sequence (Q9GZN1 whole entry, one chain of several): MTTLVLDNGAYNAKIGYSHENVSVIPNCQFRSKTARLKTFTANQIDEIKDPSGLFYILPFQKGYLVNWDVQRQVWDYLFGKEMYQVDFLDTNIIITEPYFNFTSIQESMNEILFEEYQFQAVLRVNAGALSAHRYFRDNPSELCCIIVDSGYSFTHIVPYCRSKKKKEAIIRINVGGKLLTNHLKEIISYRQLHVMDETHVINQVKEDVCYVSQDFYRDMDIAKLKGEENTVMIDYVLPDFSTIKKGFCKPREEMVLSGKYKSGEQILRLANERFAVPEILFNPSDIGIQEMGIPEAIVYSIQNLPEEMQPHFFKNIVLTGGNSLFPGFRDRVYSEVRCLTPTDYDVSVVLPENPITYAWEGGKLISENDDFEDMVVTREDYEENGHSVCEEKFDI
UniProt Q96DM3, sequence (Q96DM3 whole entry, one chain of several): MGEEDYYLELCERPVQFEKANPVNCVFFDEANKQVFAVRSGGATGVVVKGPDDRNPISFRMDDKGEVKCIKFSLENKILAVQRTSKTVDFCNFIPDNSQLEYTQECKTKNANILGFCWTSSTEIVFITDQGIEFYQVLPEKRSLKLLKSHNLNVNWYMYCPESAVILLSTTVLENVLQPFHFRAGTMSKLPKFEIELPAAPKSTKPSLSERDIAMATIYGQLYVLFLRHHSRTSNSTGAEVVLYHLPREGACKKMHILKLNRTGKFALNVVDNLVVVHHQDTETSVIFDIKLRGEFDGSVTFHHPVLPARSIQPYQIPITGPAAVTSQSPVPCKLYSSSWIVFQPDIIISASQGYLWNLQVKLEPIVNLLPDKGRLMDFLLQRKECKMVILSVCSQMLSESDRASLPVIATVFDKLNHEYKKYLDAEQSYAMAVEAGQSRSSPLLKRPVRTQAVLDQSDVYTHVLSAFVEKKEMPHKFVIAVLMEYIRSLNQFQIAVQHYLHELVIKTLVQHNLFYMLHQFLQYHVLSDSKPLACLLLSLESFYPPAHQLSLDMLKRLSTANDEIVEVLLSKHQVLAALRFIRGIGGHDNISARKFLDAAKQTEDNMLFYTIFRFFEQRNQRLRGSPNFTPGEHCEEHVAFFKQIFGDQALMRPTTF
UniProt P78537, sequence (P78537 whole entry, one chain of several): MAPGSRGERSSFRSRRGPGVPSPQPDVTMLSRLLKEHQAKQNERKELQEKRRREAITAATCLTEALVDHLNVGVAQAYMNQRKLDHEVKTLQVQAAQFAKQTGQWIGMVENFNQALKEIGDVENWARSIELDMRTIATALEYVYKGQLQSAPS
UniProt O75943, sequence (O75943 whole entry, one chain of several): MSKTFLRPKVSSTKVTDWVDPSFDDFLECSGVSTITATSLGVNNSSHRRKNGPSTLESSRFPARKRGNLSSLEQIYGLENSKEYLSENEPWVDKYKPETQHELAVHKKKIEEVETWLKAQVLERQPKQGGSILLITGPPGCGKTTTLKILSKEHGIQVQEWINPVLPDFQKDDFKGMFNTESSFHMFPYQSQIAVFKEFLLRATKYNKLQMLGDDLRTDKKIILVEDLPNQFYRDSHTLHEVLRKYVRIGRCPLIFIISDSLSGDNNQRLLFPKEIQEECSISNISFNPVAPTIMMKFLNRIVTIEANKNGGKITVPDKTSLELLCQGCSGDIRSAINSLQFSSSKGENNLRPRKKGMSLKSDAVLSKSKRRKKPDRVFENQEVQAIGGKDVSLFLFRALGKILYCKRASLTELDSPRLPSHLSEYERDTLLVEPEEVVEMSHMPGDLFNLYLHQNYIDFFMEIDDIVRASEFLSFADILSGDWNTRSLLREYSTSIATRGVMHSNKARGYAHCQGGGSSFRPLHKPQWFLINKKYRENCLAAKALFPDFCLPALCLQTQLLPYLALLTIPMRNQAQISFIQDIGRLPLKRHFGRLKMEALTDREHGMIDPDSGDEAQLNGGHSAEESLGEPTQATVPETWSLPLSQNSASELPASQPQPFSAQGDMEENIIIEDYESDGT
UniProt O00635, sequence (O00635 whole entry): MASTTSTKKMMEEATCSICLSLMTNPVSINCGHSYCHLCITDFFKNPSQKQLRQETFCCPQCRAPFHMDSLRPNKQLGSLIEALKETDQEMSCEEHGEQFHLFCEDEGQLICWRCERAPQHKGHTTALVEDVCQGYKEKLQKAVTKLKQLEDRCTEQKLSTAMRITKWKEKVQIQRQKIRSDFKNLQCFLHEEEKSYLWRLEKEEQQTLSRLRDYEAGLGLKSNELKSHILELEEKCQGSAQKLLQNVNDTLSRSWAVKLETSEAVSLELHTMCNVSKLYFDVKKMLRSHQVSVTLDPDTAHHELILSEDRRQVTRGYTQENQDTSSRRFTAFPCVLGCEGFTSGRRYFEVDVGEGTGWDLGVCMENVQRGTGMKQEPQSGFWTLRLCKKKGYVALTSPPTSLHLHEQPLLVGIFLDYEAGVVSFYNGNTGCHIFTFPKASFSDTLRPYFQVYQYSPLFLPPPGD
UniProt Q9BV68, sequence (Q9BV68 whole entry, one chain of several): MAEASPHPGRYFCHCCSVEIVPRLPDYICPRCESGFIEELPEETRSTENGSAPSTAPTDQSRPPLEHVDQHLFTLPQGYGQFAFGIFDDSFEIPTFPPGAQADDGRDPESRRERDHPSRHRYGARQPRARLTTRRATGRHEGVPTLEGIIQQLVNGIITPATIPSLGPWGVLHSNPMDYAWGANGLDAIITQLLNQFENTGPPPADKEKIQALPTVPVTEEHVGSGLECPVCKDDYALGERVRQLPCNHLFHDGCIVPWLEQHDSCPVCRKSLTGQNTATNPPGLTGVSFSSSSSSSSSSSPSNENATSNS
UniProt Q9UI95, sequence (Q9UI95 whole entry, one chain of several): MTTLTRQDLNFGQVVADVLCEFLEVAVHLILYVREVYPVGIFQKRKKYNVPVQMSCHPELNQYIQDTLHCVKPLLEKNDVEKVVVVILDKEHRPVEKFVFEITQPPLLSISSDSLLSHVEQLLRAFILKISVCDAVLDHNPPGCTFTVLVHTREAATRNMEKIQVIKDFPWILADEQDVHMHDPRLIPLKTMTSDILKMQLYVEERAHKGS
UniProt O00764, sequence (O00764 whole entry): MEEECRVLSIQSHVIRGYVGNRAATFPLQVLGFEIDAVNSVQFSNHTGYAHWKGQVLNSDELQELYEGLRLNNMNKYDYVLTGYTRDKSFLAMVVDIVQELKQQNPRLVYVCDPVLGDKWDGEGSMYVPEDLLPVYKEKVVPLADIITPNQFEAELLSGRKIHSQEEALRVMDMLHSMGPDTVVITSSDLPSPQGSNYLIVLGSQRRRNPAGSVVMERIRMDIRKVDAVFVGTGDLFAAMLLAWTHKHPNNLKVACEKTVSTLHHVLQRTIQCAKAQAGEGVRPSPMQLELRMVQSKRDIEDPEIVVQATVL

Q: With A8MXP9|P43243|P43243-2 (UniProt P43243) as the target, how does the NP40-soluble protein abundance (concentration: 1mM) read?
A: 1.02 ± 0.042

Q: What about the NP40-soluble protein abundance (concentration: 2mM) of the same target?
A: 1.03 ± 0.038

Q: And the NP40-soluble protein abundance (concentration: 4mM)?
A: 1 ± 0.026

Q: And the NP40-soluble protein abundance (concentration: 6mM)?
A: 1.05 ± 0.039

Q: And the NP40-soluble protein abundance (concentration: 8mM)?
A: 1 ± 0.029

Q: And the NP40-soluble protein abundance (concentration: 10mM)?
A: 1.03 ± 0.015

Q: “A8MT02|P14678|P14678-2|P14678-3 (UniProt P14678)” was tested. Which NP40-soluble protein abundance (concentration: 1mM) did it give?
A: 1.22 ± 0.14

Q: And the NP40-soluble protein abundance (concentration: 2mM)?
A: 1.34 ± 0.089

Q: And the NP40-soluble protein abundance (concentration: 4mM)?
A: 1.47 ± 0.05

Q: What about the NP40-soluble protein abundance (concentration: 6mM) of the same target?
A: 1.7 ± 0.26

Q: And the NP40-soluble protein abundance (concentration: 8mM)?
A: 1.7 ± 0.22

Q: And the NP40-soluble protein abundance (concentration: 10mM)?
A: 1.63 ± 0.13

Q: For URB1 (UniProt O60287), which NP40-soluble protein abundance (concentration: 1mM) is on record?
A: 1.29 ± 0.067

Q: And the NP40-soluble protein abundance (concentration: 2mM)?
A: 1.41 ± 0.043

Q: And the NP40-soluble protein abundance (concentration: 4mM)?
A: 1.65 ± 0.057

Q: And the NP40-soluble protein abundance (concentration: 6mM)?
A: 1.7 ± 0.12

Q: And the NP40-soluble protein abundance (concentration: 8mM)?
A: 1.94 ± 0.12

Q: What about the NP40-soluble protein abundance (concentration: 10mM) of the same target?
A: 2.15 ± 0.084

Q: With K7EIY6|Q9BV68-2 (UniProt Q9BV68) as the target, how does the NP40-soluble protein abundance (concentration: 1mM) read?
A: 1 ± 0.15

Q: And the NP40-soluble protein abundance (concentration: 2mM)?
A: 0.967 ± 0.095

Q: And the NP40-soluble protein abundance (concentration: 4mM)?
A: 0.991 ± 0.11

Q: What about the NP40-soluble protein abundance (concentration: 6mM) of the same target?
A: 1 ± 0.1

Q: What about the NP40-soluble protein abundance (concentration: 8mM) of the same target?
A: 0.969 ± 0.034

Q: And the NP40-soluble protein abundance (concentration: 10mM)?
A: 0.92 ± 0.11

Q: What does the source list for PDXK (UniProt O00764)?
A: NP40-soluble protein abundance (concentration: 1mM): 1.02 ± 0.12; NP40-soluble protein abundance (concentration: 2mM): 0.987 ± 0.058; NP40-soluble protein abundance (concentration: 4mM): 1.01 ± 0.066; NP40-soluble protein abundance (concentration: 6mM): 0.935 ± 0.14; NP40-soluble protein abundance (concentration: 8mM): 0.989 ± 0.058; NP40-soluble protein abundance (concentration: 10mM): 0.981 ± 0.051

Q: What does the source list for MYO1G (UniProt B0I1T2)?
A: NP40-soluble protein abundance (concentration: 1mM): 3.09 ± 0.27; NP40-soluble protein abundance (concentration: 2mM): 3.32 ± 0.48; NP40-soluble protein abundance (concentration: 4mM): 3.48 ± 0.58; NP40-soluble protein abundance (concentration: 6mM): 3.19 ± 0.4; NP40-soluble protein abundance (concentration: 8mM): 3.7 ± 0.64; NP40-soluble protein abundance (concentration: 10mM): 3.52 ± 0.5

Q: Which results are given for K7ENL9|Q96DM3 (UniProt Q96DM3)?
A: NP40-soluble protein abundance (concentration: 1mM): 1.04 ± 0.097; NP40-soluble protein abundance (concentration: 2mM): 0.984 ± 0.027; NP40-soluble protein abundance (concentration: 4mM): 1.02 ± 0.029; NP40-soluble protein abundance (concentration: 6mM): 1.02 ± 0.058; NP40-soluble protein abundance (concentration: 8mM): 1.02 ± 0.061; NP40-soluble protein abundance (concentration: 10mM): 0.985 ± 0.03

Q: For “A0A0G2JPT5|O75943|O75943-2 (UniProt O75943)”, which NP40-soluble protein abundance (concentration: 1mM) is on record?
A: 1.49 ± 0.28

Q: What about the NP40-soluble protein abundance (concentration: 2mM) of the same target?
A: 1.59 ± 0.3

Q: What about the NP40-soluble protein abundance (concentration: 4mM) of the same target?
A: 1.62 ± 0.32

Q: And the NP40-soluble protein abundance (concentration: 6mM)?
A: 1.7 ± 0.33

Q: And the NP40-soluble protein abundance (concentration: 8mM)?
A: 1.69 ± 0.28

Q: And the NP40-soluble protein abundance (concentration: 10mM)?
A: 1.65 ± 0.33

Q: For TRIM38 (UniProt O00635), which NP40-soluble protein abundance (concentration: 1mM) is on record?
A: 0.949 ± 0.053

Q: And the NP40-soluble protein abundance (concentration: 2mM)?
A: 1 ± 0.018

Q: And the NP40-soluble protein abundance (concentration: 4mM)?
A: 0.988 ± 0.041

Q: And the NP40-soluble protein abundance (concentration: 6mM)?
A: 0.955 ± 0.046

Q: And the NP40-soluble protein abundance (concentration: 8mM)?
A: 0.986 ± 0.034

Q: And the NP40-soluble protein abundance (concentration: 10mM)?
A: 0.993 ± 0.045

Q: With F5GWN5|O00750 (UniProt O00750) as the target, how does the NP40-soluble protein abundance (concentration: 1mM) read?
A: 0.994 ± 0.022

Q: And the NP40-soluble protein abundance (concentration: 2mM)?
A: 1.03 ± 0.025

Q: What about the NP40-soluble protein abundance (concentration: 4mM) of the same target?
A: 1.05 ± 0.013

Q: And the NP40-soluble protein abundance (concentration: 6mM)?
A: 1.02 ± 0.039

Q: And the NP40-soluble protein abundance (concentration: 8mM)?
A: 1.03 ± 0.028

Q: And the NP40-soluble protein abundance (concentration: 10mM)?
A: 1.03 ± 0.051

Q: What does the source list for B4DZG1|Q9Y483-3|Q9Y483 (UniProt Q9Y483)?
A: NP40-soluble protein abundance (concentration: 1mM): 1.19 ± 0.023; NP40-soluble protein abundance (concentration: 2mM): 1.25 ± 0.027; NP40-soluble protein abundance (concentration: 4mM): 1.36 ± 0.057; NP40-soluble protein abundance (concentration: 6mM): 1.41 ± 0.082; NP40-soluble protein abundance (concentration: 8mM): 1.5 ± 0.032; NP40-soluble protein abundance (concentration: 10mM): 1.56 ± 0.049

Q: What does the source list for G8JLQ3|P78537|P78537-2 (UniProt P78537)?
A: NP40-soluble protein abundance (concentration: 1mM): 0.965 ± 0.12; NP40-soluble protein abundance (concentration: 2mM): 0.88 ± 0.076; NP40-soluble protein abundance (concentration: 4mM): 0.834 ± 0.1; NP40-soluble protein abundance (concentration: 6mM): 0.861 ± 0.12; NP40-soluble protein abundance (concentration: 8mM): 0.816 ± 0.032; NP40-soluble protein abundance (concentration: 10mM): 0.702 ± 0.15

Q: Which NP40-soluble protein abundance (concentration: 1mM) does the source give for B1AK44|Q9UI95 (UniProt Q9UI95) here?
A: 0.999 ± 0.022

Q: What about the NP40-soluble protein abundance (concentration: 2mM) of the same target?
A: 0.937 ± 0.037

Q: What about the NP40-soluble protein abundance (concentration: 4mM) of the same target?
A: 0.978 ± 0.024

Q: What about the NP40-soluble protein abundance (concentration: 6mM) of the same target?
A: 1.01 ± 0.087

Q: And the NP40-soluble protein abundance (concentration: 8mM)?
A: 1.05 ± 0.086

Q: What about the NP40-soluble protein abundance (concentration: 10mM) of the same target?
A: 0.993 ± 0.059

Q: What does the source list for HAT1 (UniProt O14929)?
A: NP40-soluble protein abundance (concentration: 1mM): 1.01 ± 0.16; NP40-soluble protein abundance (concentration: 2mM): 0.995 ± 0.098; NP40-soluble protein abundance (concentration: 4mM): 0.957 ± 0.08; NP40-soluble protein abundance (concentration: 6mM): 0.895 ± 0.15; NP40-soluble protein abundance (concentration: 8mM): 0.97 ± 0.09; NP40-soluble protein abundance (concentration: 10mM): 0.955 ± 0.04

Q: What does the source list for F8W057|Q9GZN1|Q9GZN1-2 (UniProt Q9GZN1)?
A: NP40-soluble protein abundance (concentration: 1mM): 1.07 ± 0.034; NP40-soluble protein abundance (concentration: 2mM): 1.11 ± 0.034; NP40-soluble protein abundance (concentration: 4mM): 1.1 ± 0.065; NP40-soluble protein abundance (concentration: 6mM): 1.03 ± 0.089; NP40-soluble protein abundance (concentration: 8mM): 1.2 ± 0.028; NP40-soluble protein abundance (concentration: 10mM): 1.17 ± 0.089
